# Laboratory results taken from article PMC7862700, “An all-to-all approach to the identification of sequence-specific readers for epigenetic DNA modifications on cytosine”.
# Assays:
# Experiment in all cases: DAPPL (digital affinity profiling via proximity ligation, sequencing); 10 mM Tris-HCl pH 7.5, 50 mM NaCl, 1 mM DTT, 4% glycerol, room temperature, 30 min; GST-TFs on glutathione beads, 16-mer random dsDNA library, 0.1% formaldehyde crosslink after washing; high values mean tight binding
# [1] = biological target: T1, FLI1 (Homo sapiens, UniProt Q01543 1-452); details: protein: recombinant; tags: N-terminal GST; dsDNA, one strand shown
# T1 sequence: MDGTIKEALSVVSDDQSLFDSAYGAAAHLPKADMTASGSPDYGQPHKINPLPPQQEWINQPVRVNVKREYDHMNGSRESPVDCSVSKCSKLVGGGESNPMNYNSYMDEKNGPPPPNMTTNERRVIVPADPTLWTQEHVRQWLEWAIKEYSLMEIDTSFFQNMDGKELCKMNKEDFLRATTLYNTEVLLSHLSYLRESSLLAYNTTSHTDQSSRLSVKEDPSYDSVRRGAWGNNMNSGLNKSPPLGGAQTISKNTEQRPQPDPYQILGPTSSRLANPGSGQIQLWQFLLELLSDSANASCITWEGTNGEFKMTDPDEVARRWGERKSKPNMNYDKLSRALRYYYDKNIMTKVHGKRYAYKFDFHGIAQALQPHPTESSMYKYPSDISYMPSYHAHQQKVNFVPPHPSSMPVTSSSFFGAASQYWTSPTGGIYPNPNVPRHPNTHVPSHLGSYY
# Method in brief: (§1)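 A tag-only sample was pooled with DNA-barcoded human transcription factors that had been expressed in yeast as GST fusions and captured on glutathione beads. The pools were incubated for 30 min at room temperature with 200 nmole of a random double-stranded 16-mer DNA library in Tris/NaCl/DTT/glycerol buffer, then washed, crosslinked with 0.1% formaldehyde, proximity-ligated (BsaI/T4 ligase, 1 h, 37 °C), PCR-amplified and sequenced on an Illumina NextSeq500. Binding signal is each hexamer's read frequency for a factor divided by its frequency for the tag-only sample.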
# [2] = biological target: T2, ELK1 (Homo sapiens, UniProt P19419 1-428); details: protein: recombinant; tags: N-terminal GST; dsDNA, one strand shown
# T2 sequence: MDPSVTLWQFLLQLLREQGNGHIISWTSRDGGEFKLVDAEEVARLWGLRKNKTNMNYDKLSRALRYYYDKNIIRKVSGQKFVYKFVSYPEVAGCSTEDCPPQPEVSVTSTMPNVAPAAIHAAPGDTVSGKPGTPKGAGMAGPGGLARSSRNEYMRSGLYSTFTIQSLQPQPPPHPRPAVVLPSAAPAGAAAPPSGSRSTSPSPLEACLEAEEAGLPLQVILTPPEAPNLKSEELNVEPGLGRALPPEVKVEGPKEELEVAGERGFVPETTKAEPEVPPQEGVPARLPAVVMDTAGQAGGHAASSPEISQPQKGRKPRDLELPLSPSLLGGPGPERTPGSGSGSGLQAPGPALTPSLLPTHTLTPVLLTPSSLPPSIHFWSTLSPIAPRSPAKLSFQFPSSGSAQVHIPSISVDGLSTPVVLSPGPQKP
# Method in brief: as §1
# [3] = biological target: T3, GABPA (Homo sapiens, UniProt Q06546 1-454); details: protein: recombinant; tags: N-terminal GST; dsDNA, one strand shown
# T3 sequence: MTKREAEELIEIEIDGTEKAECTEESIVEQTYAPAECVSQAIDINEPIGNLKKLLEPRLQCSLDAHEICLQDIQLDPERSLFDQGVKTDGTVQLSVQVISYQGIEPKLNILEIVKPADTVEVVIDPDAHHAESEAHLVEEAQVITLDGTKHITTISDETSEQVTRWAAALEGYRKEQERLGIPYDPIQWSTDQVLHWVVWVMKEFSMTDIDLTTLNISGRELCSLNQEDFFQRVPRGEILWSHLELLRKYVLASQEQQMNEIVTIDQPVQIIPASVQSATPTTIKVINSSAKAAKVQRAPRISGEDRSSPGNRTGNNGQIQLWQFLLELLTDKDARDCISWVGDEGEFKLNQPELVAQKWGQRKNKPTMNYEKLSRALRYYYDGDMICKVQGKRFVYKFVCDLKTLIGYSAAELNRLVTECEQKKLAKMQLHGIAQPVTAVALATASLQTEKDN
# Method in brief: as §1
# [4] = biological target: T4, ERG (Homo sapiens, UniProt P11308 1-479); details: protein: recombinant; tags: N-terminal GST; dsDNA, one strand shown
# T4 sequence: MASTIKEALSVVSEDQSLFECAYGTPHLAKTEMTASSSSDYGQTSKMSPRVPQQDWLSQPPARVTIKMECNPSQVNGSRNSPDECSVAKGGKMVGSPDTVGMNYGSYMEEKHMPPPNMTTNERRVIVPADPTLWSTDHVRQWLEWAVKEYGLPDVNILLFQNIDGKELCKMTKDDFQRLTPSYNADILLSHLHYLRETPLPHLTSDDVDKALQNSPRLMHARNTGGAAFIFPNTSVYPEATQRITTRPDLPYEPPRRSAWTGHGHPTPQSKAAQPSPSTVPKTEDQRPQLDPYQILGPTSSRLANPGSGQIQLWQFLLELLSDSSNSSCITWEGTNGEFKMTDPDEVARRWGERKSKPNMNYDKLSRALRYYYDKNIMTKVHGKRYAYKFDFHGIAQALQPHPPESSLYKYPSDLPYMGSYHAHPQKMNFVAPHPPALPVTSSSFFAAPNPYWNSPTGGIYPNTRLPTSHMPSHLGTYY
# Method in brief: as §1
# [5] = biological target: ELF1 (Homo sapiens, UniProt P32519 1-619); details: protein: recombinant; tags: N-terminal GST; dsDNA, one strand shown
# Method in brief: as §1
# [6] = biological target: T5, EHF (Homo sapiens, UniProt Q9NZC4 1-300); details: protein: recombinant; tags: N-terminal GST; dsDNA, one strand shown
# T5 sequence: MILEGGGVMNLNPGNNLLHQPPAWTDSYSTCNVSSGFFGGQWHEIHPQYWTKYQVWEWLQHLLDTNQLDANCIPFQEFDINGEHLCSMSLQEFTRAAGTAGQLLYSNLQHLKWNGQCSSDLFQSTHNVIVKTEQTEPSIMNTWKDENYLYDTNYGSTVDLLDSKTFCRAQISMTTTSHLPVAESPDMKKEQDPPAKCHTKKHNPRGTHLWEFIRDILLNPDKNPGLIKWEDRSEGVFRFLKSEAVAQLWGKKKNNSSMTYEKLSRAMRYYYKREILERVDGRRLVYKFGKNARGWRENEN
# Method in brief: as §1
# [7] = biological target: SPI1 (Homo sapiens, UniProt P17947 1-270); details: protein: recombinant; tags: N-terminal GST; dsDNA, one strand shown
# Method in brief: as §1
# [8] = biological target: SPIB (Homo sapiens, UniProt Q01892 1-262); details: protein: recombinant; tags: N-terminal GST; dsDNA, one strand shown
# Method in brief: as §1
# [9] = biological target: T6, ELK3 (Homo sapiens, UniProt P41970 1-407); details: protein: recombinant; tags: N-terminal GST; dsDNA, one strand shown
# T6 sequence: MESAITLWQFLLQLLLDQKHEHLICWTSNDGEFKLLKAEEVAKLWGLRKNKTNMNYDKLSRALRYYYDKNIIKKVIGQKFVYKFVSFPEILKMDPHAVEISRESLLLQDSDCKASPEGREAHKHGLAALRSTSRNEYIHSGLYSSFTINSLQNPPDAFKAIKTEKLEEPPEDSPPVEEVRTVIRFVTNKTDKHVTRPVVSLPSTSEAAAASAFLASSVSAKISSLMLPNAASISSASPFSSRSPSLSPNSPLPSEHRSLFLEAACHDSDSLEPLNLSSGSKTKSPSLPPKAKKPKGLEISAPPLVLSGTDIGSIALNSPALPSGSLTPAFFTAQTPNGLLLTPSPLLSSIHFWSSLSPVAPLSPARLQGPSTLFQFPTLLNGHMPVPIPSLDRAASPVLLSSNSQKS
# Method in brief: as §1
# [10] = biological target: T7, FEV (Homo sapiens, UniProt Q99581 1-238); details: protein: recombinant; tags: N-terminal GST; dsDNA, one strand shown
# T7 sequence: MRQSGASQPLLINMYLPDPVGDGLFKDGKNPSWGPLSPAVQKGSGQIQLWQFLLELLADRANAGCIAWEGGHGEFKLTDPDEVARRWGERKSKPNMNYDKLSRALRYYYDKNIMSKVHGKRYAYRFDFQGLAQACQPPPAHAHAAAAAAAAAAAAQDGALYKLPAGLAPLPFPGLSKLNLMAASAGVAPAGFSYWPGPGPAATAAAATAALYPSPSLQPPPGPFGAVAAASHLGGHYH
# Method in brief: as §1
# [11] = biological target: ETV5 (Homo sapiens, UniProt P41161 1-510); details: protein: recombinant; tags: N-terminal GST; dsDNA, one strand shown
# Method in brief: as §1
# [12] = biological target: HSF1 (Homo sapiens, UniProt Q00613 1-529); details: protein: recombinant; tags: N-terminal GST; chain copies: 3; dsDNA, one strand shown
# Method in brief: as §1
# [13] = biological target: T8, SPIC (Homo sapiens, UniProt Q8N5J4 1-248); details: protein: recombinant; tags: N-terminal GST; dsDNA, one strand shown
# T8 sequence: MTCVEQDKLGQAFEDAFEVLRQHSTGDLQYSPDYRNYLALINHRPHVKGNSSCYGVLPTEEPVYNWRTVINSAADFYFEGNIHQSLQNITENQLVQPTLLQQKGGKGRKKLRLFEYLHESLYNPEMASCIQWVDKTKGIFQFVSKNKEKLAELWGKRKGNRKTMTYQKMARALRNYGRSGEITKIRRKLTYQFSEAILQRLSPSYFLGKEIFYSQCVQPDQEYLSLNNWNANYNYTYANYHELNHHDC
# Method in brief: as §1
# [14] = biological target: ELF4 (Homo sapiens, UniProt Q99607 1-663); details: protein: recombinant; tags: N-terminal GST; dsDNA, one strand shown
# Method in brief: as §1
# [15] = biological target: T9, ELK4 (Homo sapiens, UniProt P28324-2 1-405); details: protein: recombinant; tags: N-terminal GST; dsDNA, one strand shown
# T9 sequence: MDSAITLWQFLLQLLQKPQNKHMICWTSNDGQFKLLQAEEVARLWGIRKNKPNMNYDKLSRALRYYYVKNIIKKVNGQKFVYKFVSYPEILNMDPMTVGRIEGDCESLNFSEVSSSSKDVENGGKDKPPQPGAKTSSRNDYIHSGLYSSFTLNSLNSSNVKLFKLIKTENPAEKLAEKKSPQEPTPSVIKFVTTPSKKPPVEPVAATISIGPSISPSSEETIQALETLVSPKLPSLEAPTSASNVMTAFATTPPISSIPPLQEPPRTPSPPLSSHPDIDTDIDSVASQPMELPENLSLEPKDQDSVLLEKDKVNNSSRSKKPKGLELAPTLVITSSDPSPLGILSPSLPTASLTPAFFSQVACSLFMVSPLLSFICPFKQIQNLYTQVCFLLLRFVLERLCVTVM
# Method in brief: as §1
# [16] = biological target: T10, ETV2 (Homo sapiens, UniProt O00321 1-342); details: protein: recombinant; tags: N-terminal GST; dsDNA, one strand shown
# T10 sequence: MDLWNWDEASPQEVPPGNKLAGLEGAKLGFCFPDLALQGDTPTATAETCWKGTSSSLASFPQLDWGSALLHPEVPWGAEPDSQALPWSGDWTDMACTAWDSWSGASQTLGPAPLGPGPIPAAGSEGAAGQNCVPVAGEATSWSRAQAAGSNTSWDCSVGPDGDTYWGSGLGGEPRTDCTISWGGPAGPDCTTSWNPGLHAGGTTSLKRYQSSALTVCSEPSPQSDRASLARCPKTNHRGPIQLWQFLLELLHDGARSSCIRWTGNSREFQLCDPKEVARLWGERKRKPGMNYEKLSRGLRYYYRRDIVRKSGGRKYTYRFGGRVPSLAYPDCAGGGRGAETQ
# Method in brief: as §1
# [17] = biological target: T11, ELF3 (Homo sapiens, UniProt P78545 1-371); details: protein: recombinant; tags: N-terminal GST; dsDNA, one strand shown
# T11 sequence: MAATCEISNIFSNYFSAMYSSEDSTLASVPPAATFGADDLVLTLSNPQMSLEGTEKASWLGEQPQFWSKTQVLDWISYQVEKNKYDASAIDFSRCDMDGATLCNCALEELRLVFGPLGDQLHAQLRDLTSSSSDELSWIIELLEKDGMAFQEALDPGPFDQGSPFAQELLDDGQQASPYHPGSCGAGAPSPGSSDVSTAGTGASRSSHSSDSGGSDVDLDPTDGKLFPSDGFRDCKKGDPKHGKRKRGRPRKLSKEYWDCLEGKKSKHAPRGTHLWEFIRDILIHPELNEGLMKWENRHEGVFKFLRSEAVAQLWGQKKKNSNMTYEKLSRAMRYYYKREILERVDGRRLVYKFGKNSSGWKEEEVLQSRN
# Method in brief: as §1
# [18] = biological target: CRX (Homo sapiens, UniProt O43186 1-299); details: protein: recombinant; tags: N-terminal GST; dsDNA, one strand shown
# Method in brief: as §1
# [19] = biological target: ETV1 (Homo sapiens, UniProt P50549 1-477); details: protein: recombinant; tags: N-terminal GST; dsDNA, one strand shown
# Method in brief: as §1
# Sequence of ETV1 (P50549 whole entry): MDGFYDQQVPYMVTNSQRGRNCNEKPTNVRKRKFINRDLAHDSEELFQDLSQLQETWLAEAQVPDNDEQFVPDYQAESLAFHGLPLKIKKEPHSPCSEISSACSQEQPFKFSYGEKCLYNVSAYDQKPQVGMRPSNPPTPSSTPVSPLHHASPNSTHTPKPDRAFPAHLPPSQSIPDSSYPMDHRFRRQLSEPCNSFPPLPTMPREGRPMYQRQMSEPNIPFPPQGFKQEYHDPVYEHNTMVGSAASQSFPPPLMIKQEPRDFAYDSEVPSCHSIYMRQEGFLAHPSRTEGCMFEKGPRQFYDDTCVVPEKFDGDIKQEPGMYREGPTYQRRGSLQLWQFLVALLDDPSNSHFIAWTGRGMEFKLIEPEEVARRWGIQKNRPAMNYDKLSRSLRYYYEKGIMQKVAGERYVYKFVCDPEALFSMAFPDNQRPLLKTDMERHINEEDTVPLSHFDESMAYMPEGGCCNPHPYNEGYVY
# Sequence of SPIB (Q01892 whole entry): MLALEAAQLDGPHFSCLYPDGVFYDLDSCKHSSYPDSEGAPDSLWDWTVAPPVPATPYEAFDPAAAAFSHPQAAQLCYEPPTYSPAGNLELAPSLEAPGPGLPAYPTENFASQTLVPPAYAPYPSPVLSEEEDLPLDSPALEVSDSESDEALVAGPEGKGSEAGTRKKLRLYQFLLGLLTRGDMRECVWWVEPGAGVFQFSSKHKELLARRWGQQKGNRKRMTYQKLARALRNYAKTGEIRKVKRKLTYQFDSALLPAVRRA
# Sequence of HSF1 (Q00613 whole entry): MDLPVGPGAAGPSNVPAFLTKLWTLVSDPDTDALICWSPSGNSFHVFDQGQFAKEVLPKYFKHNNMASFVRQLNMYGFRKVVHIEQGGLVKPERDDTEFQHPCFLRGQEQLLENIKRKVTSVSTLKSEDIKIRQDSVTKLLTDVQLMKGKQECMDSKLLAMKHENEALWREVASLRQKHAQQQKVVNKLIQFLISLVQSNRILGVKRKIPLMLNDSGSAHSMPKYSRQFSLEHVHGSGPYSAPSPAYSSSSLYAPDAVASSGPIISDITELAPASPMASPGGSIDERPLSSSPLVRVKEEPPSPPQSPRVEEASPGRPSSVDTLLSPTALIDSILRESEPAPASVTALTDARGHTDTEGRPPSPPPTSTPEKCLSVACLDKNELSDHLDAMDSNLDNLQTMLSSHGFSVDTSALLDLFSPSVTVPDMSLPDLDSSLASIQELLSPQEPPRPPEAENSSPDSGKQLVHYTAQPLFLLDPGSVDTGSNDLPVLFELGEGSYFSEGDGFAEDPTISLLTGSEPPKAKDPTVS
# Sequence of CRX (O43186 whole entry): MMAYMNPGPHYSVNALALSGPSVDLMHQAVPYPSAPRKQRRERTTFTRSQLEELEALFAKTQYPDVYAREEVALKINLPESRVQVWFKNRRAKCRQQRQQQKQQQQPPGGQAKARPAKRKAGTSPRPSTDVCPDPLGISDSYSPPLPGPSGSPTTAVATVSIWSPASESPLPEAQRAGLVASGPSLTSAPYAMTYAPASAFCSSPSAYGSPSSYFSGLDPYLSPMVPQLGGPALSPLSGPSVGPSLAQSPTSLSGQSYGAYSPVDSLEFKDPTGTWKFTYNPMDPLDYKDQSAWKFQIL
# Sequence of ETV5 (P41161 whole entry): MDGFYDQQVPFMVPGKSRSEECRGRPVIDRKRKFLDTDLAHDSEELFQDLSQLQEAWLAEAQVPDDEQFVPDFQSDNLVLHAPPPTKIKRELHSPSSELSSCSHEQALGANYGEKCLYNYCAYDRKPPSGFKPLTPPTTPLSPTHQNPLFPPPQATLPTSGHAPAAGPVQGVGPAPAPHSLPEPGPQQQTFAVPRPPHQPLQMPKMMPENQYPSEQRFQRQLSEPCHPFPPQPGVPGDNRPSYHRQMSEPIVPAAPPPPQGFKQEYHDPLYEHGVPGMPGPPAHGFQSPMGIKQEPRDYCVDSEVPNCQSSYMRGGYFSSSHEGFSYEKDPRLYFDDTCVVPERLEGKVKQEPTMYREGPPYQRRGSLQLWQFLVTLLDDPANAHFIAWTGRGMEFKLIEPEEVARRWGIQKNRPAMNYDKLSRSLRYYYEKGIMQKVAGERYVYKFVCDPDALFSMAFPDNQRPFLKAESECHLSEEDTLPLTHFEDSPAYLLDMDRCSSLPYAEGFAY
# Sequence of ELF4 (Q99607 whole entry): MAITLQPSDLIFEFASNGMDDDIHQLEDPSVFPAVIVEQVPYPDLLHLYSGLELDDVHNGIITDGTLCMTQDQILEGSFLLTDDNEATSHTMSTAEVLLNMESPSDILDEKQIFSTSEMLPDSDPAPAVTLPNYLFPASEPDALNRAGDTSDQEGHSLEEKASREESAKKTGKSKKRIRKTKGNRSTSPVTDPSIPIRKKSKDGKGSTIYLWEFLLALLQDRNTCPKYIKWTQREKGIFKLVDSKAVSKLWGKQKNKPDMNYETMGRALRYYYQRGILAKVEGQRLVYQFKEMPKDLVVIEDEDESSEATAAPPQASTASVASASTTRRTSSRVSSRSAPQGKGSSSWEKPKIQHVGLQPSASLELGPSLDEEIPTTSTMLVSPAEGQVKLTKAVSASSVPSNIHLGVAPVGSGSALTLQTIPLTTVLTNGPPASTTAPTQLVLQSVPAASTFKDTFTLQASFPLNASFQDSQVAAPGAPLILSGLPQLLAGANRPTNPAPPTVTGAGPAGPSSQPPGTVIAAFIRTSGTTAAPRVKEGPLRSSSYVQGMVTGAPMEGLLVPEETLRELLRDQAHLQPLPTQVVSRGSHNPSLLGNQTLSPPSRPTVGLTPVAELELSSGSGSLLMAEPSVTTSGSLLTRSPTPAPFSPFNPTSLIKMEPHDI
# Sequence of ELF1 (P32519 whole entry): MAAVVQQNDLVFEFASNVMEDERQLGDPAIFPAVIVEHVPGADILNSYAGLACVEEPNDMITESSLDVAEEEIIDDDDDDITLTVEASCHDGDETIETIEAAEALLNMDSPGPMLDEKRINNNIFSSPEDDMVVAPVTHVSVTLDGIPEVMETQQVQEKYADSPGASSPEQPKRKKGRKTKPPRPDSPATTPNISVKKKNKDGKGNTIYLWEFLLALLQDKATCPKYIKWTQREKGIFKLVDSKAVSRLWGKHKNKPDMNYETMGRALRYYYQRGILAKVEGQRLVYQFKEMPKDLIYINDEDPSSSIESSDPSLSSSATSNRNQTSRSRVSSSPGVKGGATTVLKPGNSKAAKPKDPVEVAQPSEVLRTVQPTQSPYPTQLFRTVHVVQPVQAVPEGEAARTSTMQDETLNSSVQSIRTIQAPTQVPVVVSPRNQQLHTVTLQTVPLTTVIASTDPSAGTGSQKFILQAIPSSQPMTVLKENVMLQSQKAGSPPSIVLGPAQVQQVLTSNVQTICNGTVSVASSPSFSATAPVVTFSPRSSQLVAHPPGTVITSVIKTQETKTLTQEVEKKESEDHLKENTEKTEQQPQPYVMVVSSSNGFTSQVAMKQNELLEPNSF
sequence,measurement,setting,value
CCCCAT,binding signal,[1],"1.37 fold enrichment (6-mer frequency, TF over GST control)"
same,binding signal,[2],"1.24 fold enrichment (6-mer frequency, TF over GST control)"
same,binding signal,[3],"1.26 fold enrichment (6-mer frequency, TF over GST control)"
same,binding signal,[4],"1.34 fold enrichment (6-mer frequency, TF over GST control)"
same,binding signal,[5],"1.31 fold enrichment (6-mer frequency, TF over GST control)"
same,binding signal,[6],"1.27 fold enrichment (6-mer frequency, TF over GST control)"
same,binding signal,[7],"1.46 fold enrichment (6-mer frequency, TF over GST control)"
same,binding signal,[8],"1.18 fold enrichment (6-mer frequency, TF over GST control)"
same,binding signal,[9],"1.2 fold enrichment (6-mer frequency, TF over GST control)"
same,binding signal,[10],"1.2 fold enrichment (6-mer frequency, TF over GST control)"
same,binding signal,[11],"1.34 fold enrichment (6-mer frequency, TF over GST control)"
same,binding signal,[12],"1.1 fold enrichment (6-mer frequency, TF over GST control)"
same,binding signal,[13],"1.41 fold enrichment (6-mer frequency, TF over GST control)"
same,binding signal,[14],"1.34 fold enrichment (6-mer frequency, TF over GST control)"
same,binding signal,[15],"1.22 fold enrichment (6-mer frequency, TF over GST control)"
same,binding signal,[16],"1.52 fold enrichment (6-mer frequency, TF over GST control)"
same,binding signal,[17],"1.16 fold enrichment (6-mer frequency, TF over GST control)"
same,binding signal,[18],"1.15 fold enrichment (6-mer frequency, TF over GST control)"
same,binding signal,[19],"1.37 fold enrichment (6-mer frequency, TF over GST control)"
